# From ChEMBL document CHEMBL3988442, “University of Dundee, Small-Polar-MMV Screening Library” (2021)
# Hit rate of the full screen: of about 48,000 compounds, about 13,000 (27%) showed an effect of 50% or more. The list shows a part of the results.
# Test system: Wolbachia pipientis
# Experiment: Anti-Wolbachia Cell-Based Screen
# Assay type: functional
# Set-up: scale not given: in the data most compounds retested in dose-response had high values
# Settings: 5 µM
row,SMILES,Percent Effect [%]
1,Cc1cnc(C(=O)NCc2ccc3c(c2)CCCN3C)cn1,101.2
2,O=C(Cn1cnnn1)Nc1ccc(F)cc1OCC1CC1,11.02
3,O=C1NC2(CCN(C(=O)c3ccc(Cl)cc3)CC2)CC1c1ccccc1 (centres undefined),7.391
4,Cl.Cl.O=C([C@@H]1CSCN1)N1CCC2(CC1)CNCc1ccccc12,-5.878
5,O=C(Nc1cc(-c2ccccn2)no1)C1CC1,-13.86
6,NC(=O)CN1CCC(OCc2ccc(Cl)c(Cl)c2)CC1,99.68
7,CCNc1ncc(C(=O)NCCc2csc(-c3ncccn3)n2)cn1,-22.07
8,O=C(NCCc1nc(-c2ccccn2)no1)c1ccc(C2CCCO2)s1 (centres undefined),1.168
9,Cc1ccn(-c2ccc(N3CCN(Cc4ccccn4)CC3)nn2)n1,-3.971
10,O=C(O)C(F)(F)F.O=C([C@H]1C[C@H]2OCC[C@H]2N(CC2CCOCC2)C1)N1CCCC1,10.32
11,CN(Cc1ccccc1)c1ncccc1CNC1CCC1,-23.22
12,COCC1CN(S(=O)(=O)c2ccccc2)Cc2ncnn2C1 (centres undefined),2.623
13,CCN(C(=O)c1ccc(-c2ccccc2)nc1C)C1CC(=O)NC1=O (centres undefined),2.82
14,CCOc1ccccc1C(N)CC(C)C (centres undefined),-6.989
15,CC(NC(=O)NCCCc1n[nH]c(N)c1C#N)c1ccccc1 (centres undefined),11.96
16,Cc1ccc(OC2CCN(C(=O)C(C)Cn3cccn3)CC2)cc1 (centres undefined),-8.941
17,CCOc1ncccc1CNC(=O)Nc1ccccc1,95.65
18,CCCS(=O)(=O)N1C[C@H](N(C)Cc2ccco2)[C@@H]2OCCC[C@@H]21.O=C(O)C(F)(F)F,-9.069
19,CC(C)N(CCO)C(=O)C1CCC(=O)N(CCc2ccc(Cl)cc2)C1 (centres undefined),-6.406
20,CCc1ccc(CN2CCC3(CC2)C(=O)N(C)CCN3CC2CC2)cc1.O=C(O)C(F)(F)F,-26.46
21,Cn1c(Nc2ccc(F)cc2)c(C#N)c(=O)n(C)c1=O,7.851
22,O=C(C1CCCO1)N1CCC(Cn2cc(C3CCCC3)nn2)CC1 (centres undefined),-6.289

row,SMILES,Percent Effect [%]
1,COC(=O)C(c1cc(F)ccc1F)N(C)C(=O)c1cccnc1O (centres undefined),1.784
2,COc1ccccc1OCc1cc(C(=O)NC[C@@H]2CCCN2)n[nH]1,-26.39
3,Cc1nc(Nc2cnccn2)cc(C2CCCN2)n1.Cl (centres undefined),92.06
4,Cc1cc(Br)ccc1NCC(=O)Nc1cc(C(C)(C)C)no1,-8.877
5,Cc1nc(CC2CCCN(Cc3nc(N)c4ccccc4n3)C2)no1 (centres undefined),-1.933
6,COc1cc(C(=O)N2CC3(CCNCC3)c3cc(Cl)ccc32)ccn1.O=C(O)C(F)(F)F.O=C(O)C(F)(F)F,123.4
7,Cc1nonc1C1CCCN1C(=O)c1cc2n(n1)CCCN(C(C)C)C2 (centres undefined),4.032
8,CC1CCCN(S(=O)(=O)NCCN/C(O)=C2/N=CC=CC2=O)C1 (centres undefined),-6.366
9,O=C(O)[C@@H]1OCC(=O)N(Cc2cccc(Cl)c2)[C@@H]1c1ccccc1,105.3
10,CCNC(=O)CN(CC)C(=O)Cc1csc(C(C)C)n1,11.15
11,O=C1NCCN1C1CCN(Cc2ccccn2)CC1,-4.193
12,Cc1ccc(-c2ncc(C(=O)N3CCCC(CCN)C3)c(O)n2)cc1 (centres undefined),0.928
13,N#Cc1cccc(NC(=O)N[C@H](CO)Cc2ccc(O)cc2)c1,-17.39
14,CC(C(=O)N1CCc2ccccc2C1)n1cc(Br)cn1 (centres undefined),4.145
15,CC(C)N(CCNCc1ccc(C#N)cc1)C1CC1,-21.35
16,CC(C)c1nnc2n1CCN(C(=O)c1cccc(C(F)(F)F)c1)C2,-7.984
17,NS(=O)(=O)CCNC(=O)c1cc2cccc(F)c2o1,-1.054
18,CCN(Cc1ccc(C#N)cc1F)C(=O)C(C)(C)C,4.691
19,O=C(NCc1ccc2[nH]c(=O)[nH]c2c1)c1ccc(CN2CCCC2)o1,-9.598
20,Cl.O=C(c1ccnc(C2CCNCC2)c1)N1CCCC1,87.63
21,CC(C)c1cc(C(=O)N2CCOCC2CC(=O)c2ccco2)nn1C (centres undefined),128.9
22,Cc1c(C(=O)O)nnn1-c1cccc2cccnc12,-7.776

row,SMILES,Percent Effect [%]
1,CN(c1cccc(C#N)c1)S(=O)(=O)c1cc(C(=O)O)ccc1Cl,-8.921
2,CC(C)(C)CN1CCCC12Cc1ccccc1CNC2=O (centres undefined),188
3,COCc1ccccc1NC(=O)[C@@H]1CCCN1C(=O)c1ccco1,6.983
4,O=C1NCCCc2[nH]c(Cc3cccc(Cl)c3)nc21,-5.245
5,COc1c(C(=O)NCC(C)Sc2ccccc2)c(C)nn1C (centres undefined),-11.73
6,Cc1nn(C)cc1NC(=O)CC1CCN(C(=O)Cc2ccccc2)CC1,152.2
7,COC(=O)c1cc(OCC2CCC2)cc(C(=O)N[C@@H]2CNCC[C@H]2O)c1,8.764
8,CCc1oc(C(=O)N(C)Cc2ccncc2)cc1CN(CC)CC,110.2
9,COc1cc(NC(=O)c2cscn2)ncn1,-4.682
10,CCOc1cccc(C(=O)NCCC(=O)NCc2ccncc2)c1,103.5
11,COCc1noc(-c2ccc(N3CCCCC3CCCO)nc2)n1 (centres undefined),5.834
12,CC(C)CN(C)Cc1c[nH]nc1-c1ccc(F)cc1F,-3.52
13,Cc1cnn(CC2CCCN2C(=O)CCc2c(C)nn(C)c2C)c1 (centres undefined),103.1
14,CN(C)c1ccc(CNC(=O)NCCc2ccccn2)cn1,91.3
15,CCNc1ncc(C(=O)NCc2csc(C)n2)cn1,-20.21
16,Cc1cnccc1CN1C[C@@H](O)[C@H](Oc2cccc(F)c2)C1,-1.659
17,CC(=O)N1N=C(c2ccccc2)OC1C(=O)NCC(=O)OC(C)(C)C (centres undefined),126.7
18,COCC(=O)NC1CC2(CCN(CCN(C)C)CC2)c2ccccc21 (centres undefined),87.88
19,COc1ccc(OC)c(NC(=O)c2nc3ccccc3n(C)c2=O)c1,10.54
20,Cn1c(CN2CCOCC2)cc(=O)c(O)c1CN1CCCC1,100.1
